Source: PubChem BioAssay
The list is not random: actives were taken first. Their share in the collection is about 3.3%.
esBAF inh – inhibitors of esBAF chromatin remodeling in mouse ES cells; Bmi1-luciferase knock-in reporter, 24 h; 100% = twice the neutral-well signal; reporter increase, % at 12.5 µM; 350,000 compounds, 2% hits; in the data active = activation above about 40%; inconclusive = no clear call, values can overlap the other calls;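 note: a rise in the Bmi1 reporter signal indicates esBAF inhibition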
Wnt bcat act – activates Wnt/beta-catenin signaling in a reporter cell assay; activator, plate reader; AID 743398; activation, % at 9.35 µM; 300,000 compounds, 1.2% hits; in the data active = activation above about 30%, passing the limit was not always enough; inconclusive = no clear call, values can overlap the other calls
GAA850 FXN act – frataxin GAA850 promoter activation; AID 540364; activation, % at 6 µM; HEK293 lucGAA850 FXN promoter luciferase reporter, 24 h; percent of 10 µM SAHA response; 360,000 compounds, 0.56% hits;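 active = activation above the average of all compounds screened plus 3 SD, cutoff fixed separately per campaign, cut at about 7.5% in these data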
MITF act – MITF TRPM1 promoter activation in melanoma cells. SK-MEL-5 TRPM1-promoter luciferase, 24 h; % of positive control, neutral wells = 0. activation, % at 12.5 µM. 300,000 compounds, 0.75% hits;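 active = mean activation of at least 80% with every replicate also reaching 80%; inconclusive = mean reaches 80% but some replicate falls short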
Statin myotox sup – suppressors of simvastatin-induced myotoxicity in C2C12 myotubes; ATP luminescence, 48 h; scaled: DMSO 0, geranylgeraniol control 100; rescue of ATP level, % at 7.49 µM; 330,000 compounds, 0.78% hits; AID 602340;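 active = mean ATP rescue above about 67%, or every replicate alone reaching that limit, limit read from the data, passing the limit was not always enough; inconclusive = no clear call, values can overlap the other calls; inactive = mean under the limit and some replicate under it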;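 note: myotubes were challenged with 10 µM simvastatin during compound exposure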
Each line names hits and unclear results; the compound was inactive in the other large screens.

CSc1nnc(NC(=O)c2ccc(S(=O)(=O)N(C)C)cc2)s1	Wnt bcat act 39.9 (no result: esBAF inh, Statin myotox sup)
O=C(c1ccc(Cl)c([N+](=O)[O-])c1)N(Cc1ccc(Cl)cc1)C1CCS(=O)(=O)C1 (stereo not given)	Wnt bcat act 47.0 (no result: esBAF inh, Statin myotox sup)
O=S(=O)(/N=C(/Nc1nc2ccccc2s1)c1ccccc1)c1ccccc1	esBAF inh 66, Wnt bcat act 50
CCCNC(=O)N(C)C[C@H]1Oc2cc(-c3cncnc3)ccc2S(=O)(=O)N([C@@H](C)CO)C[C@@H]1C	none (no result: Wnt bcat act, GAA850 FXN act, MITF act)
COc1ccc(C2=Nc3ccccc3OC2)cc1	esBAF inh 64
Cc1noc(C)c1S(=O)(=O)Nc1ccc2c(c1)CC(=O)N([C@H](C)CO)C[C@@H](C)[C@@H](CN(C)Cc1ccc(Cl)c(Cl)c1)O2	Statin myotox sup 97 (no result: Wnt bcat act, GAA850 FXN act, MITF act)
O=C(C[C@H]1C=C[C@@H](NC(=O)c2cccc(F)c2)[C@@H](CO)O1)NCc1ccc(Oc2ccccc2)cc1	none (no result: Wnt bcat act, GAA850 FXN act, MITF act)
CCCCNC(=O)c1cc2nc3c(c(C(F)(F)F)n2n1)CCc1ccccc1-3	Statin myotox sup 75.8
O=C(NCCCn1cccn1)c1cc(COc2ccccc2)on1	esBAF inh 82, Wnt bcat act inconclusive (no result: MITF act)
CCON1C(=O)C(C)(C)N(OCC)C(=O)C1(C)C	Wnt bcat act 43 (no result: esBAF inh, Statin myotox sup)
COC(=O)c1ccc(COC(=O)CNC(=O)c2ccco2)cc1	none
O=C(CN(c1ccc(F)cc1)S(=O)(=O)c1ccccc1)NCc1ccco1	Statin myotox sup 103.5 (no result: MITF act)
CN(C(=O)c1cnc(N2CCN(c3ncccn3)CC2)c2ccccc12)c1ccc(Cl)cc1	none (no result: Wnt bcat act)
CCN(C(=O)c1cnc(N2CCN(c3ncccn3)CC2)c2ccccc12)c1cccc(Cl)c1	Statin myotox sup 110 (no result: Wnt bcat act)
Cc1ccc(C(=O)Nc2ccc(-c3csc(C)n3)cc2)cc1	none (no result: esBAF inh, Statin myotox sup)
c1ccc2ncccc2c1	none (no result: Wnt bcat act)
C[C@H](CO)N1C[C@H](C)[C@H](CN(C)C)Oc2ncc(-c3cccc(F)c3)cc2C1=O	none (no result: Wnt bcat act, GAA850 FXN act, MITF act)
CCOC(=O)c1ccc(NC(=O)CCSCCc2ccccn2)cc1	MITF act 86 (no result: Wnt bcat act)
O=C(C[C@H]1C=C[C@@H](NS(=O)(=O)c2ccccc2F)[C@H](CO)O1)NCCCN1CCOCC1	none (no result: Wnt bcat act, GAA850 FXN act, MITF act)
CN(C(=O)n1cnc2ccccc21)c1ccccc1	none (no result: esBAF inh, Statin myotox sup)
Cn1nnnc1SCC(=O)Nc1nc2c(s1)CCCC2	Wnt bcat act inconclusive, MITF act 93
C/C=C/c1ccc2c(c1)O[C@H](CN(C)C(=O)CN1CCOCC1)[C@H](C)CN([C@H](C)CO)S2(=O)=O	none (no result: Wnt bcat act, GAA850 FXN act, MITF act)
COc1ccc(C2CC(=O)C(C=NCCN3CCN(C(C)=O)CC3)=C(O)C2)cc1 (stereo not given)	none (no result: Wnt bcat act)
Nc1nc(COc2ccc3ccccc3c2)cs1	esBAF inh 59.3, MITF act 104.2 (no result: Wnt bcat act)
CCOc1cc(C(=O)Nc2cc(C)ccc2OC)ccc1OCC(=O)N1CCCCC1	Statin myotox sup 115.0
C[C@@H]1CN([C@H](C)CO)C(=O)Cc2cc(NC(=O)CCCCCC(=O)Nc3ccccc3N)ccc2O[C@@H]1CN(C)Cc1ccc(Cl)c(Cl)c1	Statin myotox sup 84.9 (no result: Wnt bcat act, GAA850 FXN act, MITF act)
CC1CCCC(C)N1C(=O)C1CC(c2ccc(F)cc2)=NO1 (stereo not given)	Statin myotox sup 92.4
Cc1ccc(-c2ccc3c(c2)O[C@@H](CN(C)C(=O)C2CC2)[C@H](C)CN([C@H](C)CO)S3(=O)=O)cc1	none (no result: Wnt bcat act, GAA850 FXN act, MITF act)
C[C@H]1CN([C@@H](C)CO)C(=O)c2cc(C#CC(C)(C)O)cnc2O[C@@H]1CN(C)Cc1cccc(F)c1	none (no result: Wnt bcat act, GAA850 FXN act, MITF act)
Cc1cccc(N2C(=O)CSC2c2cccnc2)c1 (stereo not given)	none
CCOC(=O)c1ccc(NS(=O)C23CC4CC(CC(C4)C2)C3)cc1 (stereo not given)	esBAF inh 64 (no result: Wnt bcat act)
Cc1ccc(NC(=O)NC2CCCCCCC2)cc1	Wnt bcat act 35.3 (no result: esBAF inh, Statin myotox sup)
CC(=O)Nc1ccc(-c2cc3ccccc3o2)cc1	Wnt bcat act 55.6 (no result: MITF act)
COc1cccc(-n2cc3c(=O)n(C)c(=O)n(C)c3c2)c1	esBAF inh 48 (no result: Wnt bcat act)
O=C(C[C@H]1C=C[C@@H](NC(=O)c2ccccc2)[C@@H](CO)O1)NCCc1ccncc1	none (no result: Wnt bcat act, GAA850 FXN act, MITF act)
C[C@@H]1CN([C@H](C)CO)C(=O)c2cc(NS(=O)(=O)c3ccc(F)cc3)ccc2O[C@@H](C)CCCCO[C@@H]1CN(C)C(=O)CCCN(C)C	none (no result: Wnt bcat act, GAA850 FXN act, MITF act, Statin myotox sup)
CCN(CC(=O)NCc1ccc(F)cc1)C(=O)c1ccc(COc2ccccc2)cc1	esBAF inh 56.7
CNC(=O)C[C@@H]1CC[C@H]2[C@@H](COC[C@H](O)CN2Cc2ccc(C(F)(F)F)cc2)O1	none (no result: Wnt bcat act, GAA850 FXN act, MITF act)
O=C1C(=Cc2cccs2)CCc2ccccc21	Wnt bcat act 47.8 (no result: esBAF inh, GAA850 FXN act, MITF act, Statin myotox sup)
CS(=O)(=O)Nc1ccc(C2=NN(S(C)(=O)=O)C(c3ccc4nccnc4c3)C2)cc1 (stereo not given)	none
COc1cc(/C=C/C(=O)OCC(=O)NCCCc2ccccc2)cc(OC)c1OC	none
O=C(NCCc1cccs1)C1CC(c2c(Cl)cccc2Cl)=NO1 (stereo not given)	esBAF inh 80.1
